High-throughput results from PubChem BioAssay.
A selection: hits, their analogues and other compounds. The true share with any hit is near 0.84%.
PPARg SRC1 recr – PPARgamma agonists recruiting SRC-1 coactivator, primary screen, biochemical | Peroxisome proliferator-activated receptor gamma (Homo sapiens), P37231 | PPARgamma-SRC-1 coactivator recruitment biochemical assay | activation, % at 8 µM | hit rate 0.41% among 200,000 | AID 631, 2007; in the data active = activation above about 19%;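 also: 0% = DMSO and 100% = reference agonist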
Target sequence (P37231 whole entry, looked up): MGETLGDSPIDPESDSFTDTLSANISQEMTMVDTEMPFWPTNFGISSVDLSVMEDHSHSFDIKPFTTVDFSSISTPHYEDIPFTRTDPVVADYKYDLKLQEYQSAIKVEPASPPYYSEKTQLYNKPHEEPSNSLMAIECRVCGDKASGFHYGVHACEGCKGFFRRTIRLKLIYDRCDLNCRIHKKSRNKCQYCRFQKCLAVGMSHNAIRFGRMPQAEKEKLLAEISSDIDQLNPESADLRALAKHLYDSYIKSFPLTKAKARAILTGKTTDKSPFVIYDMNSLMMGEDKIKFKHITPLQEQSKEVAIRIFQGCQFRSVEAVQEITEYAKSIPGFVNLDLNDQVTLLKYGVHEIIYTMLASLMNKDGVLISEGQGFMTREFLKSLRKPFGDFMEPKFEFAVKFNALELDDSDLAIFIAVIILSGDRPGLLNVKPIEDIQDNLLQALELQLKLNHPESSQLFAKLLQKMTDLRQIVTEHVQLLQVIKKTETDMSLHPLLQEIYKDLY
SRC2 TRFRET art – TR-FRET signal artefacts, primary screen, artefact control for PPARgamma SRC-2 agonist project, biochemical; AID 1049, 2008; hit rate 0.4% among 200,000; TR-FRET artefact counter-screen; hits give high values; TR-FRET ratio at 8 µM
SRC3 TRFRET art – TR-FRET detection interference compounds, artefact control for PPARgamma SRC-3 recruitment agonists, biochemical, TR-FRET ratio | AID 1048, 2008 | TR-FRET ratio at 8 µM | hit rate 0.39% among 99,000 | TR-FRET artefact counter-screen, PPARgamma/SRC-3 format; hits give high values
PPARg SRC-2 ag – agonists of PPARg-SRC-2 recruitment, primary screen, biochemical, HTS; PPARgamma LBD-SRC-2 recruitment; activation, % at 8 µM; hit rate 0.34% among 200,000; in the data active = activation above about 22%;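 also: 0% = vehicle and 100% = reference agonist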
PPARg SRC3 recr – PPARgamma agonists recruiting SRC-3 coactivator, primary screen, biochemical; Peroxisome proliferator-activated receptor gamma (Homo sapiens), P37231; biochemical PPARgamma/SRC-3 coactivator recruitment assay; activation, % at 8 µM; hit rate 0.26% among 200,000; AID 731, 2007; in the data active = activation above about 23%;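 also: 0% = DMSO and 100% = reference agonist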
SRC1 TRFRET art – TR-FRET detection interference compounds, primary screen, artefact control for PPARgamma SRC-1 recruitment agonists, biochemical, TR-FRET emission ratio; TR-FRET detection artefact counter-screen; hits give high values; TR-FRET ratio at 8 µM; hit rate 0.34% among 99,000; in the data active = TR-FRET ratio above about 2300
Numbers without * were called inactive; . = no result given. Rule as the data show it, unless noted: active = TR-FRET ratio above about 2000; inactive = the rest.

SMILES	PPARg SRC1 recr	SRC2 TRFRET art	SRC3 TRFRET art	PPARg SRC-2 ag	PPARg SRC3 recr	SRC1 TRFRET art
Cc1cc(-c2n[nH]c(=S)n2-c2ccccc2)nn1C	14.1	1825	1839	11.9	6.5	2186
O=C(Cc1sc(-c2ccccc2Cl)nc1-c1ccccc1)Nc1ccccc1	75.3*	1609	.	5.5	0.9	.
CCOC(=O)c1c(NC(=O)C(C)Sc2cccc[n+]2[O-])sc2c1CCN(Cc1ccccc1)C2 (stereo not given)	4.8	1644	1688	8.2	3.0	1633
Cc1ccc(C2C(C#N)=C(N)SC(N)=C2C#N)o1	19.2*	2112*	.	23.4*	24.4	.
COc1ccc(CNC(=O)C(C)Cc2ccccc2)cc1O (stereo not given)	1.5	1460	1609	6.0	2.6	1632
CCCn1c(NC(=O)c2ccc(Br)cc2)nc2ccccc21	34.2*	1587	.	2.4	-0.8	.
Fc1cccc2sc(N3CCCC3)nc12	-2.2	1380	1801	6.2	2.6	1910
O=C(Nc1ccc2nn(-c3ccccc3)nc2c1)c1ccc2c(c1)OCO2	5.8	1492	.	22.4*	-5.6	.
CC(C)[C@H](NC(=O)OC(C)(C)C)c1nnc(SCc2cccc(F)c2)o1	55.3*	1557	.	15.4	5.4	.
CC1CCN(Cc2nnnn2-c2cccc([N+](=O)[O-])c2)CC1	6.2	1471	1692	11.6	4.5	2097
Cc1ccc(CNC(=O)C(=O)NCC2OCCN2C(=O)c2cccs2)cc1 (stereo not given)	2.6	1415	1515	-2.6	-0.5	1702
COc1ccc(-c2noc(Cc3cccs3)n2)cc1	0.9	1628	.	1.7	4.0	.
Oc1ccc(-c2n[nH]c(=S)n2Cc2ccco2)cc1	6.5	1439	.	5.5	-4.8	.
CN(C)C(CNc1ccc([N+](=O)[O-])cc1C#N)c1ccccc1 (stereo not given)	-4.7	1267	1339	-7.8	-5.4	1458
COC(=O)Cn1c(=NC(=O)c2ccc(OC)c(OC)c2)sc2cc(OC)ccc21	2.5	1686	1650	5.9	4.8	2011
CCn1c(C)cc(/C=C2\NC(=O)N(CC(=O)Nc3ccc(F)cc3)C2=O)c1C	10.0	1533	1608	13.1	5.0	2342*
O=C(c1cnc(-c2ccc(Cl)cc2)s1)c1ccc(Cl)cc1Cl	12.0	1430	.	3.1	36.0*	.
CSc1cc(-c2ccc(Cl)cc2)n(Cc2ccccc2)c(=O)c1C#N	5.7	1632	.	5.5	42.9*	.
COc1ccc(-c2cc(-c3cccs3)c(C#N)c(SCC(=O)NCc3ccccc3OC)n2)cc1	27.3*	1559	.	-2.8	-5.8	.
S=c1[nH]c2ccc(Cl)cc2[nH]1	5.0	1677	.	23.6*	5.2	.
CC(=O)c1sc(NC(=O)c2ccc(C(C)(C)C)cc2)nc1C	20.4	1990*	2151*	15.7	16.6	2152
Nc1ccc(-c2cn3cccnc3n2)cc1	0.8	1474	2118*	8.9	12.1	1719
CC(=O)C1=C(C)NC(SCC(=O)c2ccc(-c3ccccc3)cc2)=C(C#N)C1c1cccnc1 (stereo not given)	6.5	2094*	.	12.6	2.5	.
COCCCNC(=S)N1CCN(S(C)(=O)=O)CC1	4.2	1646	1494	-1.9	2.5	1965
C=CCn1c(=O)c2ccccc2n2c(SCc3nc(N)nc(Nc4ccccc4C)n3)nnc12	21.7*	1648	.	5.2	7.5	.
SMILES	PPARg SRC1 recr	SRC2 TRFRET art	SRC3 TRFRET art	PPARg SRC-2 ag	PPARg SRC3 recr	SRC1 TRFRET art
COc1ccc(/C=N/NC(=O)C(=O)NCc2cccnc2)cc1	7.8	1846	1561	5.3	2.7	1883
CCCCc1ccc(C2C(C#N)=C(N)SC(N)=C2C#N)s1	21.0*	1742	.	4.3	8.4	.
COc1ccc(CC(=O)NCc2nnc(SCC(=O)Nc3cccc(F)c3)n2C)cc1	2.8	1397	1574	38.2*	-1.6	1764
Cn1cccc1/C=C1\CCc2ccccc2C1=O	15.4	1632	1477	7.3	5.5	2018
CC(=O)NC1=NC(=O)/C(=C/c2cc(C)n(-c3ccc(NC(C)=O)cc3)c2C)S1	2.9	1615	2601*	4.6	24.1*	1777
CCOC(=O)C1=NNC2(c3ccc(Cl)cc3)C(=O)N(c3ccc(C)cc3)C(=O)C12 (stereo not given)	5.7	1593	1603	0.8	0.3	2006
O=C(Cc1ccc(Cl)c(Cl)c1)Nc1cccc(S(=O)(=O)N2CCOCC2)c1	-6.2	1634	1599	-6.8	-2.2	1738
CCOC(=O)C1=C(C)Nc2ccccc2N=C1NC(=O)c1ccc(Cl)c(S(=O)(=O)N2CCCC2)c1	5.1	1448	2223*	3.5	1.0	2193
CCOc1c(Cl)cc(C(=O)Nc2cccc(C(=O)O)c2)cc1Cl	1.9	1679	1869	-5.7	3.5	1745
Cc1nc2ccc(-c3nc4ccc(N)cc4[nH]3)cc2[nH]1	19.7	1684	2163*	13.4	11.5	2025
COc1ccc(N2C(=O)C3[C@@H](C2=O)C2(Cl)C(Cl)=C(Cl)C3(Cl)C2(OC)OC)cc1 (stereo not given in full)	-4.4	1536	1705	9.6	1.7	1880
CON(C)S(=O)(=O)c1ccc2c(c1)N(Cc1ccc(C)cc1)C(=O)C1CCCN21 (stereo not given)	1.2	1753	2052*	4.6	5.9	2187
COc1ccccc1CNC(=O)CSc1nc(N)c(C#N)c(-c2cccs2)c1C#N	2.9	1644	.	9.4	29.5*	.
CCc1ccc(NC(=S)N2CCNC(=O)C2CC(=O)OC)cc1 (stereo not given)	2.3	1584	1473	1.4	1.4	1659
O=C(Cn1cnc2c(nnn2Cc2ccccc2F)c1=O)N1CCN(c2ccccc2)CC1	-3.9	1480	.	0.7	2.2	.
FC(F)(F)c1nc(=S)c2ccccc2[nH]1	22.6*	2366*	2198*	26.6*	21.3	2370*
O=C(CSc1ncnc2scc(-c3ccccc3)c12)N1CCN(c2ccccc2F)CC1	0.6	1481	2200*	0.8	3.6	1899
CC1Cc2ccccc2N1C(=O)CSc1nnnn1-c1ccc2c(c1)OCCO2 (stereo not given)	6.9	2058*	.	17.7	2.9	.
Cc1cccc(C)c1NC(=S)Nc1c(C)n(C)n(-c2ccccc2)c1=O	26.2*	1391	1560	-1.3	-4.9	1821
COc1ccc(N2CCN(Cc3nc4cc(Cl)ccc4c(=O)[nH]3)CC2)cc1	9.0	1558	1796	7.7	1.8	1843
Cc1ccsc1C(=O)N1CCCC(CCC(=O)N2CCN(c3ccccn3)CC2)C1 (stereo not given)	0.1	1486	1586	-1.0	-1.7	1734
COc1ccc(-c2cc(-c3ccc(Br)cc3)nc3ncnn23)cc1OC	13.3	2400*	.	17.8	19.4	.
CC(=O)CSc1ccc(-c2nc3cc(C)c(C)cc3[nH]2)cn1	-1.7	1502	1677	0.1	-0.3	1783
